Measured values published in PMC7862700, “An all-to-all approach to the identification of sequence-specific readers for epigenetic DNA modifications on cytosine”.

What was measured:
Test in all cases: DAPPL (digital affinity profiling via proximity ligation, sequencing); 10 mM Tris-HCl pH 7.5, 50 mM NaCl, 1 mM DTT, 4% glycerol, room temperature, 30 min; GST-TFs on glutathione beads, 16-mer random dsDNA library, 0.1% formaldehyde crosslink after washing; high values mean tight binding
[1] = target: T1, FLI1 (Homo sapiens, UniProt Q01543 1-452); details: protein: recombinant; tags: N-terminal GST; dsDNA, one strand shown
T1 sequence: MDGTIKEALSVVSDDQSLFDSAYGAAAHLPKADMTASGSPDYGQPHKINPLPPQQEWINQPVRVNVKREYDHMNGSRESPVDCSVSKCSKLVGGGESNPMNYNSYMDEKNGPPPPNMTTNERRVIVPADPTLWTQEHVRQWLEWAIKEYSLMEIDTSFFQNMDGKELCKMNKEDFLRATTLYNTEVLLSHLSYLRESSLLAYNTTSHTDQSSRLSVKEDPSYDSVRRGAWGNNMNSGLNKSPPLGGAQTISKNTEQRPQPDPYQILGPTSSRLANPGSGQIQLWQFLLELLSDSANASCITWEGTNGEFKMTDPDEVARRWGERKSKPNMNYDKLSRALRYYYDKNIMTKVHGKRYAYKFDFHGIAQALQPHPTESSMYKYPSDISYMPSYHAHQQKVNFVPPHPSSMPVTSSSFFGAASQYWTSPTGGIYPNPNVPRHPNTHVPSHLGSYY
How it was run: (§1)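 In yeast, human transcription factors were expressed with a GST fusion, then pulled down on glutathione beads and given DNA barcodes. Pooled with a tag-only sample, they were exposed to 200 nmole of a 16-mer random double-stranded DNA library (Tris/NaCl/DTT/glycerol buffer, room temperature, 30 min), washed, crosslinked with 0.1% formaldehyde, proximity-ligated using BsaI/T4 ligase for 1 h at 37 °C, PCR-amplified and read on an Illumina NextSeq500. Each hexamer's frequency of reads for a factor, divided by the matching frequency for the tag-only sample, gives the binding signal.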

[2] = target: T2, ELK1 (Homo sapiens, UniProt P19419 1-428); details: protein: recombinant; tags: N-terminal GST; dsDNA, one strand shown
T2 sequence: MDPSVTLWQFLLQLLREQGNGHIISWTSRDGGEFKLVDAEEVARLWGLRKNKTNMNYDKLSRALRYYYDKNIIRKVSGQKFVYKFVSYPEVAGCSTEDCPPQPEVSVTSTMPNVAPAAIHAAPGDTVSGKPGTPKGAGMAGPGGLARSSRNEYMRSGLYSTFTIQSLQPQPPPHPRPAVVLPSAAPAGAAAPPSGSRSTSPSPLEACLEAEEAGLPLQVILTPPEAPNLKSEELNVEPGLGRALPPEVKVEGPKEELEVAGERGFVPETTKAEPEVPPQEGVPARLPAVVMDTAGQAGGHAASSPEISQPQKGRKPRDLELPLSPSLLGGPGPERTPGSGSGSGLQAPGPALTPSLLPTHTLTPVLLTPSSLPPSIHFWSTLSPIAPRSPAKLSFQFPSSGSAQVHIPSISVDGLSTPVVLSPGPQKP
How it was run: as §1

[3] = target: T3, GABPA (Homo sapiens, UniProt Q06546 1-454); details: protein: recombinant; tags: N-terminal GST; dsDNA, one strand shown
T3 sequence: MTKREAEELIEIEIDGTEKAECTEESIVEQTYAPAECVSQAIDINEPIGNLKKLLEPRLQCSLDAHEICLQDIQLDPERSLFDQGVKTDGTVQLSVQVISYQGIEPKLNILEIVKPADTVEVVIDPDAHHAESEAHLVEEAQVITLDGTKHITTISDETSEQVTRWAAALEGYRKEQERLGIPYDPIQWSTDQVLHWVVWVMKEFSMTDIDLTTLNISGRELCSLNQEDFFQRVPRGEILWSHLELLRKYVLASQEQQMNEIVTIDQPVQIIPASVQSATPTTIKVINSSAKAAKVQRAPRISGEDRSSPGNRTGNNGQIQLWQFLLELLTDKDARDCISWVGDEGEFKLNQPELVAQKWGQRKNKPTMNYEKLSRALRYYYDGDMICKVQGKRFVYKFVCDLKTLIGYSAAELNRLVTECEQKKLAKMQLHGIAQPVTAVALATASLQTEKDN
How it was run: as §1

[4] = target: T4, ERG (Homo sapiens, UniProt P11308 1-479); details: protein: recombinant; tags: N-terminal GST; dsDNA, one strand shown
T4 sequence: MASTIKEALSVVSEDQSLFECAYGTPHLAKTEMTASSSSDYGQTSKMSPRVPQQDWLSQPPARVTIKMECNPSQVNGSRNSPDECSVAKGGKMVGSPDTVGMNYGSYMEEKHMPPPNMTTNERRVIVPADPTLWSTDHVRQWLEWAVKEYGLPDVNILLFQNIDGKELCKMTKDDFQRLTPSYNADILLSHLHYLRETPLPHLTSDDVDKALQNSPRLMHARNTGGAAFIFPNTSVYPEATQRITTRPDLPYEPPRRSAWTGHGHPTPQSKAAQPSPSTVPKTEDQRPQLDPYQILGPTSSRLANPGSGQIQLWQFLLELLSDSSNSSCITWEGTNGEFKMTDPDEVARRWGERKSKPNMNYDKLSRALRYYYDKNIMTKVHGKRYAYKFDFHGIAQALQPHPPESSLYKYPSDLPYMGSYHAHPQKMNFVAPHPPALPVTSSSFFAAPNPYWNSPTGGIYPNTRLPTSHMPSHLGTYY
How it was run: as §1

[5] = target: ELF1 (Homo sapiens, UniProt P32519 1-619); details: protein: recombinant; tags: N-terminal GST; dsDNA, one strand shown
Chain of ELF1 (P32519 whole entry): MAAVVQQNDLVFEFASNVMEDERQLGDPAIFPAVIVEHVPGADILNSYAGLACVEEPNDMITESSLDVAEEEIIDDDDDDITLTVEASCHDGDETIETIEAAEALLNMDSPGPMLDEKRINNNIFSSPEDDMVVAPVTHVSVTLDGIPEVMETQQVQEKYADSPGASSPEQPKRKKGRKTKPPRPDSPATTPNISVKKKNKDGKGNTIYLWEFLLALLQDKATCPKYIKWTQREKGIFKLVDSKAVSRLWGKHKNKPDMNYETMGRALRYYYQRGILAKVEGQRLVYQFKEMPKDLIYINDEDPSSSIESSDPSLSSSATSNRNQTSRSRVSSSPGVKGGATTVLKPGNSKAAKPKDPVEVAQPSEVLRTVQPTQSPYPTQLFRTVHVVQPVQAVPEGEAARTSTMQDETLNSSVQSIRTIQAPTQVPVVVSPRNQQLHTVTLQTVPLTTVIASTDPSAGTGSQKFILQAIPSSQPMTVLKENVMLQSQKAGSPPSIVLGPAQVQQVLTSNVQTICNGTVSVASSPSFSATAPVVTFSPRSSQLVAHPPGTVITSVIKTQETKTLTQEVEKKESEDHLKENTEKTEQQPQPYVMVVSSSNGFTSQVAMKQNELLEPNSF
How it was run: as §1

[6] = target: T5, EHF (Homo sapiens, UniProt Q9NZC4 1-300); details: protein: recombinant; tags: N-terminal GST; dsDNA, one strand shown
T5 sequence: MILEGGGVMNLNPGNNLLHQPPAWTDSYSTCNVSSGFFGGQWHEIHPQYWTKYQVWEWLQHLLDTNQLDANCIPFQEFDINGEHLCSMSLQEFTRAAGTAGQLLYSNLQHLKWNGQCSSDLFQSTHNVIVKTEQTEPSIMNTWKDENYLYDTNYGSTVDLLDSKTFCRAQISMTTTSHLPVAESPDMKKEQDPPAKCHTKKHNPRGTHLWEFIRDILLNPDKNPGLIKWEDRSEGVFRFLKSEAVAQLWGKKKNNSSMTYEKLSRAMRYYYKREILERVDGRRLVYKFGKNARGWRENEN
How it was run: as §1

[7] = target: SPI1 (Homo sapiens, UniProt P17947 1-270); details: protein: recombinant; tags: N-terminal GST; dsDNA, one strand shown
How it was run: as §1

[8] = target: SPIB (Homo sapiens, UniProt Q01892 1-262); details: protein: recombinant; tags: N-terminal GST; dsDNA, one strand shown
Chain of SPIB (Q01892 whole entry): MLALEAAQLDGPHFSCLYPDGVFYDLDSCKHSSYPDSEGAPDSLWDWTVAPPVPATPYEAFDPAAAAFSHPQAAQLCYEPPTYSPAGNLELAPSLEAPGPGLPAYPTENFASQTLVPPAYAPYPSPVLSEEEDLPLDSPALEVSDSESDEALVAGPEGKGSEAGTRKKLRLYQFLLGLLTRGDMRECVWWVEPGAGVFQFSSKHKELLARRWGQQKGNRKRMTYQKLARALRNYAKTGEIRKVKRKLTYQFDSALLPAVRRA
How it was run: as §1

[9] = target: T6, ELK3 (Homo sapiens, UniProt P41970 1-407); details: protein: recombinant; tags: N-terminal GST; dsDNA, one strand shown
T6 sequence: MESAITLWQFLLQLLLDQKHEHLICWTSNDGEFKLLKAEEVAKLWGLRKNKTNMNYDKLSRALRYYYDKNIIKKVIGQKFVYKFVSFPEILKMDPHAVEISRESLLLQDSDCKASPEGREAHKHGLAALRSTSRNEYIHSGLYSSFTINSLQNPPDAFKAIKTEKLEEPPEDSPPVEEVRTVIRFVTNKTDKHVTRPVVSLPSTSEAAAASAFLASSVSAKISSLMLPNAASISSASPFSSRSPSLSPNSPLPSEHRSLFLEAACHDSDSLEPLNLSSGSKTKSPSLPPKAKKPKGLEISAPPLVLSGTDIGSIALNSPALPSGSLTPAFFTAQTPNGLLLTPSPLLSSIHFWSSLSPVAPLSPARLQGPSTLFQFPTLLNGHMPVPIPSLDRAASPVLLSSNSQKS
How it was run: as §1

[10] = target: T7, FEV (Homo sapiens, UniProt Q99581 1-238); details: protein: recombinant; tags: N-terminal GST; dsDNA, one strand shown
T7 sequence: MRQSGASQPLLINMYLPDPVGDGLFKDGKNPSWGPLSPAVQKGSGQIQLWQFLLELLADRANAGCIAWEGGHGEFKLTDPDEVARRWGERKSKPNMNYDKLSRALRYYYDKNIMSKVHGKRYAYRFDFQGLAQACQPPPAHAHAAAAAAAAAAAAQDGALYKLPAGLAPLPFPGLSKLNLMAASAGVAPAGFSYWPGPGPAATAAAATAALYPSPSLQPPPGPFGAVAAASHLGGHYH
How it was run: as §1

[11] = target: ETV5 (Homo sapiens, UniProt P41161 1-510); details: protein: recombinant; tags: N-terminal GST; dsDNA, one strand shown
Chain of ETV5 (P41161 whole entry): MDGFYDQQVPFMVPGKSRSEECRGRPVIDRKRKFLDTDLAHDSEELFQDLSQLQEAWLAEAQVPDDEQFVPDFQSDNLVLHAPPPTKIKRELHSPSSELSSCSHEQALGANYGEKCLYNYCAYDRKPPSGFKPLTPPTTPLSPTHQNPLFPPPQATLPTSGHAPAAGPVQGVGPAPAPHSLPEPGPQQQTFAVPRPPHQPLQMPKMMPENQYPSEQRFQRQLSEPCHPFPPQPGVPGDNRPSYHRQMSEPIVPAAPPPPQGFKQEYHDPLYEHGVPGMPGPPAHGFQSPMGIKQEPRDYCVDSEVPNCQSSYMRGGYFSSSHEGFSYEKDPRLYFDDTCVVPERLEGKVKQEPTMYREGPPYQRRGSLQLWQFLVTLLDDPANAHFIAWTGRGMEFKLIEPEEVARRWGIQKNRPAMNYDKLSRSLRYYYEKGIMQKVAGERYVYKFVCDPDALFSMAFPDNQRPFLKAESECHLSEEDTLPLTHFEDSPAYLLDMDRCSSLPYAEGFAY
How it was run: as §1

[12] = target: HSF1 (Homo sapiens, UniProt Q00613 1-529); details: protein: recombinant; tags: N-terminal GST; chain copies: 3; dsDNA, one strand shown
Chain of HSF1 (Q00613 whole entry): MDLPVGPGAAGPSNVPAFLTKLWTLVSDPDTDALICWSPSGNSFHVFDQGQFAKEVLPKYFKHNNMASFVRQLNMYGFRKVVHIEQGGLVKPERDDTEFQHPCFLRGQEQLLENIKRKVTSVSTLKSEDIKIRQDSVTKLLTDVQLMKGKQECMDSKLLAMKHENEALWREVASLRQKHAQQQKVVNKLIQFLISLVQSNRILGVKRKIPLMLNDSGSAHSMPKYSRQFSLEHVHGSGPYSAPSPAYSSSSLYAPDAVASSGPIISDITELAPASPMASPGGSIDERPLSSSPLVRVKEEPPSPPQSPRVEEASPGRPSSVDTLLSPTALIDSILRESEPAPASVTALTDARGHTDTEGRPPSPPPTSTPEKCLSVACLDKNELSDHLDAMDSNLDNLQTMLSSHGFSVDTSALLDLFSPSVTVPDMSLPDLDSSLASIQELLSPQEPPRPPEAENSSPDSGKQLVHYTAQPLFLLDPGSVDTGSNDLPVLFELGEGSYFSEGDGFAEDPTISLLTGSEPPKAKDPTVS
How it was run: as §1

[13] = target: T8, SPIC (Homo sapiens, UniProt Q8N5J4 1-248); details: protein: recombinant; tags: N-terminal GST; dsDNA, one strand shown
T8 sequence: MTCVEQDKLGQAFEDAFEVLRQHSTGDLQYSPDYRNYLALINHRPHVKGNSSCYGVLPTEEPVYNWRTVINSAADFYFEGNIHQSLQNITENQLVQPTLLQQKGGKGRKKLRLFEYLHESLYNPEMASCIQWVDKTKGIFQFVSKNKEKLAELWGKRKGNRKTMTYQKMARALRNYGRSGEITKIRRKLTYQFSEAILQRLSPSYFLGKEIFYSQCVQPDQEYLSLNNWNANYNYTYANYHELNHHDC
How it was run: as §1

[14] = target: ELF4 (Homo sapiens, UniProt Q99607 1-663); details: protein: recombinant; tags: N-terminal GST; dsDNA, one strand shown
Chain of ELF4 (Q99607 whole entry): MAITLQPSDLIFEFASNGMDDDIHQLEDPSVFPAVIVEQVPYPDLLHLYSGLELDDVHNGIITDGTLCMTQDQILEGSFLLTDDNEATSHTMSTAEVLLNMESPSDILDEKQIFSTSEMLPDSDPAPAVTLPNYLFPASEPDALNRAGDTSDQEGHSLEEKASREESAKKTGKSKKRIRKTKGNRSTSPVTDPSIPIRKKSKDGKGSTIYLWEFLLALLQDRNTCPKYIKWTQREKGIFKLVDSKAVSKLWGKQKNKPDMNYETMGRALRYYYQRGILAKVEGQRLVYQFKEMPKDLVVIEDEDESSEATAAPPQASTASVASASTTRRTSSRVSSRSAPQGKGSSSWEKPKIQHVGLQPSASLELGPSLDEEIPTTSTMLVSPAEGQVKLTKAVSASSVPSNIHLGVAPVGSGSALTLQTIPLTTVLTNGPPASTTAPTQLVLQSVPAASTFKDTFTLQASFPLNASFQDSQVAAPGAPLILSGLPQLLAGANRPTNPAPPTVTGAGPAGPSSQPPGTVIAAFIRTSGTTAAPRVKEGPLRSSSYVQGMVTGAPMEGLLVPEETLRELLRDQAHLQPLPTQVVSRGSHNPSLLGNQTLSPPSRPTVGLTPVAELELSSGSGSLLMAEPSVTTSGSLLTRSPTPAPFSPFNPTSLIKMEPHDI
How it was run: as §1

[15] = target: T9, ELK4 (Homo sapiens, UniProt P28324-2 1-405); details: protein: recombinant; tags: N-terminal GST; dsDNA, one strand shown
T9 sequence: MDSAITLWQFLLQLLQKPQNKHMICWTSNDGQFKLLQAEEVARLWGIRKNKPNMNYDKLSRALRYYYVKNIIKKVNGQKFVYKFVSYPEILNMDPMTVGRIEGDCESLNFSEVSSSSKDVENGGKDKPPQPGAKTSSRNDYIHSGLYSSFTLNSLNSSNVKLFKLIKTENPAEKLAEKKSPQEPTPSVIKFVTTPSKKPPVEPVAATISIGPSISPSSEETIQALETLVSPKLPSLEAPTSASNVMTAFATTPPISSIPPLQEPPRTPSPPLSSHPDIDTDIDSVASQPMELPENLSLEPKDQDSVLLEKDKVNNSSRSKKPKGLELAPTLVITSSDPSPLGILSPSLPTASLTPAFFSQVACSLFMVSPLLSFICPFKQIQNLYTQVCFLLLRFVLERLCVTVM
How it was run: as §1

[16] = target: T10, ETV2 (Homo sapiens, UniProt O00321 1-342); details: protein: recombinant; tags: N-terminal GST; dsDNA, one strand shown
T10 sequence: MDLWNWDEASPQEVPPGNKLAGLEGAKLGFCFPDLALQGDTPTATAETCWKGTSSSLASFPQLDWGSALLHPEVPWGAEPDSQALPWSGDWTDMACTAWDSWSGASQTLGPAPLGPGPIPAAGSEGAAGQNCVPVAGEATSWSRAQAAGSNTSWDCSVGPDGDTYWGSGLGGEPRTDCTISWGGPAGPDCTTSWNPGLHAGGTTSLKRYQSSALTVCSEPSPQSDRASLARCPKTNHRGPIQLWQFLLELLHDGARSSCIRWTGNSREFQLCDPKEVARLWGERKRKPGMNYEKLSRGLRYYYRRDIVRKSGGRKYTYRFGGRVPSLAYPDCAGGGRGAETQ
How it was run: as §1

[17] = target: T11, ELF3 (Homo sapiens, UniProt P78545 1-371); details: protein: recombinant; tags: N-terminal GST; dsDNA, one strand shown
T11 sequence: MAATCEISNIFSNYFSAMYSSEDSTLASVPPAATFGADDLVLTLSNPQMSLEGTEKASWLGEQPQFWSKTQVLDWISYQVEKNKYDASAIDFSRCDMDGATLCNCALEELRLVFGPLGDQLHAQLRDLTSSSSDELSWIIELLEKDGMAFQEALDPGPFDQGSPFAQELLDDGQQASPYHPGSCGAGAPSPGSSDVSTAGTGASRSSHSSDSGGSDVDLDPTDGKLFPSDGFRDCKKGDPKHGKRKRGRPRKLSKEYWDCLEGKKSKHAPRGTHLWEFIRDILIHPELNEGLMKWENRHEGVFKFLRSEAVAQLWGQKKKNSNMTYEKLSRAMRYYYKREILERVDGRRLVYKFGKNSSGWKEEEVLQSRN
How it was run: as §1

[18] = target: CRX (Homo sapiens, UniProt O43186 1-299); details: protein: recombinant; tags: N-terminal GST; dsDNA, one strand shown
Chain of CRX (O43186 whole entry): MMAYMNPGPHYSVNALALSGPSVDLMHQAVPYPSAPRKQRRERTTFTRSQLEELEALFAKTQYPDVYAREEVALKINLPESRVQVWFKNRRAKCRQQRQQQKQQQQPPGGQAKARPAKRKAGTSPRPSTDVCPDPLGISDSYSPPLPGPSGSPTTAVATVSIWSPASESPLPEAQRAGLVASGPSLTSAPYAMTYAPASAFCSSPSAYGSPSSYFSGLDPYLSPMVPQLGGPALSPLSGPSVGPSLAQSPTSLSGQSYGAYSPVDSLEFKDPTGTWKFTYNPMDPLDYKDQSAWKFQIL
How it was run: as §1

[19] = target: ETV1 (Homo sapiens, UniProt P50549 1-477); details: protein: recombinant; tags: N-terminal GST; dsDNA, one strand shown
Chain of ETV1 (P50549 whole entry): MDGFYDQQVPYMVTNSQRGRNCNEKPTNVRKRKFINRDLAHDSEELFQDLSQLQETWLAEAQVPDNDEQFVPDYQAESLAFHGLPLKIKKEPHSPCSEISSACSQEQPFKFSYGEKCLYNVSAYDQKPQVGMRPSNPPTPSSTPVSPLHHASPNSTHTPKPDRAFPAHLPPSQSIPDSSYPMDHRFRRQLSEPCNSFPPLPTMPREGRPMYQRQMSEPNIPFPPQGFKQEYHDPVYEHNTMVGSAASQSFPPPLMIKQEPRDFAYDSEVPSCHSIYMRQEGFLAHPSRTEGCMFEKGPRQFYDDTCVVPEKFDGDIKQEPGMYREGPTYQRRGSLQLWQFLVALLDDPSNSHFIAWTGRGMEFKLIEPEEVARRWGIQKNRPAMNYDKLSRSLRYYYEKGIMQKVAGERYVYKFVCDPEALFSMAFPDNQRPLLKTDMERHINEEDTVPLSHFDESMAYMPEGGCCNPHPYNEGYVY
How it was run: as §1

Sequence: TAGTGG
- binding signal [1]: 1.18 fold enrichment (6-mer frequency, TF over GST control)
- binding signal [2]: 1.19 fold enrichment (6-mer frequency, TF over GST control)
- binding signal [3]: 1.25 fold enrichment (6-mer frequency, TF over GST control)
- binding signal [4]: 1.07 fold enrichment (6-mer frequency, TF over GST control)
- binding signal [5]: 1.28 fold enrichment (6-mer frequency, TF over GST control)
- binding signal [6]: 1.32 fold enrichment (6-mer frequency, TF over GST control)
- binding signal [7]: 1.19 fold enrichment (6-mer frequency, TF over GST control)
- binding signal [8]: 1.34 fold enrichment (6-mer frequency, TF over GST control)
- binding signal [9]: 1.4 fold enrichment (6-mer frequency, TF over GST control)
- binding signal [10]: 1.21 fold enrichment (6-mer frequency, TF over GST control)
- binding signal [11]: 1.11 fold enrichment (6-mer frequency, TF over GST control)
- binding signal [12]: 1.33 fold enrichment (6-mer frequency, TF over GST control)
- binding signal [13]: 1.24 fold enrichment (6-mer frequency, TF over GST control)
- binding signal [14]: 1.15 fold enrichment (6-mer frequency, TF over GST control)
- binding signal [15]: 1.37 fold enrichment (6-mer frequency, TF over GST control)
- binding signal [16]: 1.15 fold enrichment (6-mer frequency, TF over GST control)
- binding signal [17]: 1.1 fold enrichment (6-mer frequency, TF over GST control)
- binding signal [18]: 1.52 fold enrichment (6-mer frequency, TF over GST control)
- binding signal [19]: 1.14 fold enrichment (6-mer frequency, TF over GST control)
